PubChem BioAssay (Tox21)
Records with an inconclusive call do not appear. The source made the active and inactive calls. Unless noted, calls follow the shape of the dose curve; as a rule, active = well fitted curve in the direction sought with a large enough effect in the repeat runs; inconclusive = weak or mixed curves; inactive = no such curve, though single readings can be large; an effect the other way counts as inactive or inconclusive.

Legend:
[1] = molecular target: Thyrotropin receptor (Homo sapiens) (UniProt P16473); test: qHTS assay to identify small molecule antagonists of the thyroid stimulating hormone receptor (TSHR) signaling pathway (AID 1259385; calls by dose curve; also: nearly all actives have a fitted effect of over 20% in size)
Summary of the method: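 TSHR-HEK293 cells (800/well) plated 18 h, then compounds with Ro20-1724 and TSH at 1.5 ng/mL final, 30 min at room temperature. cAMP quantified by HTRF (cAMP-d2/anti-cAMP-cryptate, 1 h); 15 concentrations in triplicate.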

[2] = qHTS assay to identify small molecule agonists of the estrogen receptor alpha (ER-alpha) signaling pathway in the presence of an antagonist - cell viability counter screen (AID 1259386);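 also: series mostly up to about 92 µM; cells exposed to compounds for 22 h at 37 °C before the viability read; nearly all actives have a fitted effect of over 30% in size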
Summary of the method: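 VM7Luc4E2 cells (endogenous full-length ER-alpha, 4×ERE-luciferase) were held 5 days in phenol red-free medium with 10% charcoal-stripped FBS, plated, then given 10.0nM ICI-182,780 and compounds at 15 concentrations for 22hr at 37C; viability read by CellTiter-Fluor fluorescence.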

[3] = molecular target: Progesterone receptor (Homo sapiens) (UniProt P06401); test: qHTS assay to identify small molecule agonists of the progesterone receptor (PR) signaling pathway (AID 1346784; calls by dose curve; also: nearly all actives have a fitted effect of over 30% in size)
Summary of the method: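 Seed PR-UAS-bla HEK 293T cells (2% charcoal-stripped FBS), incubate 6 hr at 37C; add compounds in DMSO, 16 hr at 37C; add LiveBLAzer B/G substrate, 2 hr RT; read fluorescence intensity.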

[4] = molecular target: Progesterone receptor (Homo sapiens) (UniProt P06401); test: qHTS assay to identify small molecule antagonists of the progesterone receptor (PR) signaling pathway (AID 1346795; active = well fitted inhibition curve with a large enough effect in the signal ratio in the repeat runs, not every such curve was filed as active; the % refers to the signal ratio)
Summary of the method: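 Screening used a GripTite HEK293T line with PR-responsive UAS-beta-lactamase. Cells were challenged with compound in the presence of 1 nM R5020 final for 16 hr at 37C; B/G FRET substrate, 2 hr room temperature, fluorescence.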

[5] = qHTS assay to identify small molecule antagonists of the progesterone receptor (PR) signaling pathway - cell viability counter screen (AID 1346798); also: series mostly up to about 92 µM; nearly all actives have a fitted effect of over 50% in size
Summary of the method: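 Measures cytotoxicity in parallel with the PR antagonist reporter read: HEK293T PR-UAS-bla cells get compound and R5020 for 16 hr, and remaining viable cells are quantified by CellTiter-Glo luminescence.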

[6] = qHTS assay to identify small molecule agonists of the progesterone receptor (PR) signaling pathway - cell viability counter screen (AID 1346799; calls by dose curve; also: nearly all actives have a fitted effect of over 45% in size)
Summary of the method: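 Using the same plates as the PR reporter screen, HEK293T PR-UAS-bla cells received compounds for 16 hr at 37C and were then lysed with CellTiter-Glo; luminescence was read 30 min later at room temperature.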

[7] = qHTS assay to identify small molecule antagonists of the TGF-beta/Smad signaling pathway - cell viability counter screen (AID 1346824); also: nearly all actives have a fitted effect of over 50% in size
Summary of the method: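 SBE-bla HEK 293T cells, incubated overnight, then compound plus 0.25 ng/mL TGF-beta1 (stock added) for 5 hr at 37 C. Viability was read in the same wells by CellTiter-Glo luminescence after 30 min at room temperature.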

[8] = qHTS assay to identify small molecule agonists of the TGF-beta/Smad signaling pathway - cell viability counter screen (AID 1346829); also: top concentration of the series differs between compounds; nearly all actives have a fitted effect of over 45% in size
Summary of the method: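 Tox21 qHTS format: SBE-bla HEK 293T cells treated with DMSO-dissolved compounds for 5 hr; CellTiter-Glo luminescence after 30 min at room temperature.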

[9] = qHTS assay to identify small molecule agonists of the TGF-beta/Smad signaling pathway (AID 1346859; active = well fitted activation curve with a large enough effect in the signal ratio in the repeat runs, not every such curve was filed as active; the % refers to the signal ratio; also: series mostly up to about 77 µM)
Summary of the method: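 Beta-lactamase reporter activity downstream of Smad binding elements was measured in stably transfected HEK 293T cells; compounds were incubated for 5 hr, substrate for 2 hr at room temperature.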

[10] = molecular target: Thyrotropin-releasing hormone receptor (Homo sapiens) (UniProt P34981); test: qHTS assay to identify small molecule antagonists of the thyrotropin-releasing hormone receptor (TRHR) signaling pathway (AID 1346877; active = well fitted inhibition curve with a large enough effect in the repeat runs, not every such curve was filed as active; also: series mostly up to about 51 µM)
Summary of the method: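 TRHR-expressing HEK293 cells were seeded, cultured 18 h at 37 °C, then loaded with calcium dye for 2 h. Compounds were pre-incubated 5 min at room temperature before 1 nM TRH (final) was added, and kinetic fluorescence was recorded for 3 min.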

[11] = molecular target: Thyrotropin-releasing hormone receptor (Homo sapiens) (UniProt P34981); test: qHTS assay to identify small molecule agonists of the thyrotropin-releasing hormone receptor (TRHR) signaling pathway (AID 1346891; calls by dose curve; also: series mostly up to about 58 µM)
Summary of the method: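 Overnight-plated (18 h, 37 °C, 5% CO2) TRHR-Hek293 cells; 2 h calcium dye at 37 °C; compound in DMSO; 3-min kinetic fluorescence read.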

[12] = Human pregnane X receptor (PXR) small molecule agonists, qHTS cell viability counter screen (AID 1346977); also: nearly all actives have a fitted effect of over 50% in size
Summary of the method: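 After a 5hr pre-incubation, PXR-Luc HepG2 cells received compounds plus positive control in DMSO and were kept 24hr at 37C. Cell viability was quantified by fluorescence from CellTiter-Fluor added for the final hour.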

[13] = Caspase-3/7 induction in HepG2 cells by small molecules, qHTS assay (AID 1346978); also: nearly all actives have a fitted effect of over 15% in size
Summary of the method: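 Wild-type HepG2 cells, 2,000/well, settled 5 hr at 37 C and 5% CO2, then compound-treated for 17 hr; caspase-3/7 activity read by luminescent Caspase-Glo 3/7 after 30 min at room temperature.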

[14] = Caspase-3/7 induction in CHO-K1 cells by small molecules, qHTS cell viability counter screen (AID 1346979); also: nearly all actives have a fitted effect of over 35% in size
Summary of the method: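 Multiplexed with Caspase-Glo 3/7 in CHO-K1 cells, this counter screen added CellTiter-Fluor after 16hr of compound exposure and recorded fluorescence 1hr later.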

[15] = Caspase-3/7 induction in CHO-K1 cells by small molecules, qHTS assay (AID 1346980); also: nearly all actives have a fitted effect of over 15% in size
Summary of the method: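 Wild-type CHO-K1 cells exposed to compounds for 17hr at 37 C, 5% CO2. Caspase-3/7 activity then measured by Caspase-Glo 3/7 luminescence after 30min at room temperature.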

[16] = Caspase-3/7 induction in HepG2 cells by small molecules, qHTS cell viability counter screen (AID 1346981); also: series mostly up to about 92 µM; nearly all actives have a fitted effect of over 30% in size
Summary of the method: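 Wild-type HepG2 cells (2,000/well) were allowed to settle for 5 hr at 37 C, 5% CO2, then dosed with compounds in DMSO by pin transfer. After 16 hr at 37 C, CellTiter-Fluor was added and fluorescence read 1 hr later.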

[17] = molecular target: Nuclear receptor subfamily 1 group I member 2 (Homo sapiens) (UniProt O75469); test: Human pregnane X receptor (PXR) small molecule agonists, qHTS assay (AID 1346982); also: nearly all actives have a fitted effect of over 35% in size
Summary of the method: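 PXR-Luc HepG2 cells (CYP3A4 promoter-driven luciferase) were seeded in medium with 5% charcoal-stripped FBS, left 5 hr at 37 C, then exposed to compounds in DMSO for 24 hr. Luminescence was read after ONE-Glo addition.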

[18] = molecular target: Nuclear receptor subfamily 1 group I member 2 (Rattus norvegicus) (UniProt Q9R1A7); test: Rat pregnane X receptor (rPXR) activation by small molecules, qHTS assay (AID 1346983); settings: rPXR luciferase reporter cells, One-Glo luminescence, 24 h; active compounds read high; also: nearly all actives have a fitted effect of over 20% in size
Summary of the method: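 Cell-based rPXR activation assay: rPXR cells, 2,000 per well, rested 5hr at 37 C, then exposed to compounds in DMSO for 24 hr at 37 C. Luciferase activity read by One-Glo luminescence after 30 min at room temperature.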

[19] = molecular target: Nuclear receptor subfamily 1 group I member 2 (Homo sapiens) (UniProt O75469); test: CYP3A4 induction through human pregnane X receptor (PXR) by small molecules, qHTS assay (AID 1346984); also: nearly all actives have a fitted effect of over 40% in size
Summary of the method: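 DPX-2 cells (HepG2 co-transfected with PXR and CYP3A4 promoter-luciferase) treated with compounds 24 h at 37C; luciferin-IPA CYP3A4 substrate 3uM final added for 3 h, then One-Glo; luminescence read. qHTS format.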

[20] = molecular target: Nuclear receptor subfamily 1 group I member 2 (Homo sapiens) (UniProt O75469); test: Human pregnane X receptor (PXR) activation by small molecules, qHTS assay (AID 1346985); also: nearly all actives have a fitted effect of over 40% in size
Summary of the method: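 DPX-2 cells (HepG2 co-transfected with a PXR response element and a CYP3A4-promoter luciferase construct) were seeded at 2,000 per well, rested 5 hr at 37C, then exposed to DMSO-dissolved compounds for 24 hr. Activation was read as luciferase luminescence.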
% is scaled to controls: 0 for no effect and ±100 for the full control effect.

Sequence of Nuclear receptor subfamily 1 group I member 2 (Rattus norvegicus) (Q9R1A7 whole entry, looked up): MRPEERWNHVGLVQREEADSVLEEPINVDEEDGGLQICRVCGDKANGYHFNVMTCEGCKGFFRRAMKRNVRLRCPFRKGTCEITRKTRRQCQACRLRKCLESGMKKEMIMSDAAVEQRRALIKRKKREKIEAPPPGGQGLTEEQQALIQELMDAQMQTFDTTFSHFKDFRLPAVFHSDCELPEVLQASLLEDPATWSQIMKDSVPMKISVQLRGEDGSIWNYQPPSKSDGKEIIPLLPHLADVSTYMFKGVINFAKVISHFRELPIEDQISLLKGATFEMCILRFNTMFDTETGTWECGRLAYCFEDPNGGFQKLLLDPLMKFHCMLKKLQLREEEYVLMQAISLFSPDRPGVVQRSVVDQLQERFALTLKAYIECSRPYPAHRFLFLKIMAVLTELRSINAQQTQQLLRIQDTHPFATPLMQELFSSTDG
Sequence of Thyrotropin-releasing hormone receptor (Homo sapiens) (P34981 whole entry, looked up): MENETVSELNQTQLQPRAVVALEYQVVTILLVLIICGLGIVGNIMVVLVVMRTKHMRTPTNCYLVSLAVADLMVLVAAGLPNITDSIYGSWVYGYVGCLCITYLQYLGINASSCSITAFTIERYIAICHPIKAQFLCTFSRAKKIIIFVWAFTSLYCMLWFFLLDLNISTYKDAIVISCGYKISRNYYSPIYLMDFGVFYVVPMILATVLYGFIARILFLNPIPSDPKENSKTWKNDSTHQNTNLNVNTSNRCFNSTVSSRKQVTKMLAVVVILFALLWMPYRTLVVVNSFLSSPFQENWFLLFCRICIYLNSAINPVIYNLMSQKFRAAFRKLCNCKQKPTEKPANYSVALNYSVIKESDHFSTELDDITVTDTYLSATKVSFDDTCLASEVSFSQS
Sequence of Thyrotropin receptor (Homo sapiens) (P16473 whole entry, looked up): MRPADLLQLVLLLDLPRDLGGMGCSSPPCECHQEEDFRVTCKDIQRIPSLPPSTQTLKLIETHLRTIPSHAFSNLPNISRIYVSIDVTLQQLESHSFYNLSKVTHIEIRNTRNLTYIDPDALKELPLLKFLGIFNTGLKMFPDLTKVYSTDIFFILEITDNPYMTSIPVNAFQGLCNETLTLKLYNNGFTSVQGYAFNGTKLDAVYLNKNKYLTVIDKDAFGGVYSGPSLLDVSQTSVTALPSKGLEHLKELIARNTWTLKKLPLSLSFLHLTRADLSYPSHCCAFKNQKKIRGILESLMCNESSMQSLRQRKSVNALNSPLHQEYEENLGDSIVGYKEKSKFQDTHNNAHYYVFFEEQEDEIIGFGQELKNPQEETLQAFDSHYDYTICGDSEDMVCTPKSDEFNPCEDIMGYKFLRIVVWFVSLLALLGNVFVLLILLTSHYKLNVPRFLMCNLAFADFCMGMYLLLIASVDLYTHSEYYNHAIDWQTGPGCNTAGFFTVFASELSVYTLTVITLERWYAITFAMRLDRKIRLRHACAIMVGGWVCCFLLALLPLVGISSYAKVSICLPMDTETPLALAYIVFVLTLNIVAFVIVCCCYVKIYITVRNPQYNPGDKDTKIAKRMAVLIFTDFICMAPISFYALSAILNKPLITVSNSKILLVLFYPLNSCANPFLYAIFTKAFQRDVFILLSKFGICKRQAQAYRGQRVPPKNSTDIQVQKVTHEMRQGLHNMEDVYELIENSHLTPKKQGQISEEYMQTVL
Sequence of Progesterone receptor (Homo sapiens) (P06401 whole entry, looked up): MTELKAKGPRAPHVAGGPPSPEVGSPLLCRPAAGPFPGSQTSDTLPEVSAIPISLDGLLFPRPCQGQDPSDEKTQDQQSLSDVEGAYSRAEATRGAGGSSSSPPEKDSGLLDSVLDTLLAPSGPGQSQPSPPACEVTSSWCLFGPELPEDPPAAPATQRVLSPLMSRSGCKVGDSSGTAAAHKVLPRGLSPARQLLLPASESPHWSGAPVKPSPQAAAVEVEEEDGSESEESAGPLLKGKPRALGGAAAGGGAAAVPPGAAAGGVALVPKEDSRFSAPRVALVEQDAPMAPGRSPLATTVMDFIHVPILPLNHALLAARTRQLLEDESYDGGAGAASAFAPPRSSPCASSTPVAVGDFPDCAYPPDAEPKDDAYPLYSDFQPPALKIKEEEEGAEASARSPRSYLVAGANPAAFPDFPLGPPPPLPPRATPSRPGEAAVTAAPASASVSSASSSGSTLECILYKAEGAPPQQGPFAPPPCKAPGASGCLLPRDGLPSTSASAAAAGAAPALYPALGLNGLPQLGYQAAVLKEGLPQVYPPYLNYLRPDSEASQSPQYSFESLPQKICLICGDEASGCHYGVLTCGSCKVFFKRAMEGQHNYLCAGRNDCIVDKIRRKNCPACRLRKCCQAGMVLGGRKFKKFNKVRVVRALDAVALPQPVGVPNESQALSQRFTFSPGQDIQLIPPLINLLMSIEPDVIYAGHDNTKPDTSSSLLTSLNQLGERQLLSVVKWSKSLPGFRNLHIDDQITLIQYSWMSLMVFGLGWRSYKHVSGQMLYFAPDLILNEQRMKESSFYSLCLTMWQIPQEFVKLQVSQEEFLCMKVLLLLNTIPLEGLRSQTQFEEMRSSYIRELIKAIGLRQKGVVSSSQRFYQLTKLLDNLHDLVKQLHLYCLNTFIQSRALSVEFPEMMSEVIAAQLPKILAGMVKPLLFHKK
Sequence of Nuclear receptor subfamily 1 group I member 2 (Homo sapiens) (O75469 whole entry, looked up): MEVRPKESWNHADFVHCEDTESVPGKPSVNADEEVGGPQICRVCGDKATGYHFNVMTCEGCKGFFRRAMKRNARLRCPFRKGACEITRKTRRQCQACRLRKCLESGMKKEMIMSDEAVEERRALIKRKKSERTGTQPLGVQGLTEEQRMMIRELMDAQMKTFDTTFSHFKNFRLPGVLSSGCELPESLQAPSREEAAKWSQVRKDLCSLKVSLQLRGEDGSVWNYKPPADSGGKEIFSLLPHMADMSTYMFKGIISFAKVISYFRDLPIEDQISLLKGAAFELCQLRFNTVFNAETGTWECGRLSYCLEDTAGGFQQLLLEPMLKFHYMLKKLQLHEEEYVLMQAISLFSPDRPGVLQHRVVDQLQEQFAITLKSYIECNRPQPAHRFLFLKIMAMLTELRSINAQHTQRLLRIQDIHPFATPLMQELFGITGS

N[C@@H](C(=O)N[C@@H]1C(=O)N2C(C(=O)O)=C(Cl)CS[C@H]12)c1ccccc1
inactive: activity change, negative = inhibition [1] 1.57% [at 8.39 µM] | activity change, negative = cytotoxicity [2] -0.6% [at 8.39 µM] | activation [3] 0.163% [at 8.39 µM] | activity change, negative = inhibition [4] 5.57% [at 8.39 µM] | activity change, negative = cytotoxicity [5] 1.94% [at 8.39 µM] | activity change, negative = cytotoxicity [6] -11.1% [at 8.39 µM] | viability change, negative = cytotoxic [7] -15% [at 6.97 µM] | activity change, negative = cytotoxicity [8] -0.75% [at 6.97 µM] | activation [9] 1.83% [at 6.97 µM] | activity, negative = inhibition [10] 1.85% [at 4.65 µM] | activation [11] -0.0304% [at 5.23 µM] | activity change, negative = cytotoxicity [12] 4.82% [at 8.39 µM] | caspase activation [13] 0.709% [at 8.39 µM] | activity change, negative = cytotoxicity [14] 1.61% [at 8.39 µM] | caspase-3/7 activation [15] -1.31% [at 8.39 µM] | activity change, negative = cytotoxicity [16] 4.06% [at 8.39 µM] | activation [17] -7.63% [at 8.39 µM] | max activation [18] -2.39% | Potency [19] | Potency [20]

CCOC(=O)[C@H](CCc1ccccc1)N[C@@H](C)C(=O)N1[C@H](C(=O)O)C[C@@H]2CCC[C@@H]21
inactive: Potency [1] | Potency [2] | Potency [3] | Potency [4] | Potency [5] | Potency [6] | Potency [7] | outcome [8] | outcome [9] | outcome [11] | Potency [12] | Potency [13] | Potency [14] | outcome [15] | Potency [16] | Potency [17] | max activation [18] -3.39% | Potency [20]

CCCCCCOC(=O)CCCCC(=O)OCCCCCC
inactive: Potency [1] | Potency [2] | Potency [3] | Potency [4] | Potency [5] | Potency [6] | Potency [7] | outcome [8] | outcome [9] | outcome [11] | Potency [12] | Potency [13] | Potency [14] | outcome [15] | Potency [16] | Potency [17]

Nc1cc(=O)[nH]c(N)n1
inactive: Potency [1] | Potency [2] | Potency [3] | Potency [4] | Potency [5] | Potency [6] | Potency [7] | outcome [8] | outcome [9] | outcome [10] | outcome [11] | Potency [12] | Potency [13] | Potency [14] | outcome [15] | Potency [16] | Potency [17]

Cc1cc2c(cc1S(N)(=O)=O)S(=O)(=O)CCC2
inactive: Potency [1] | Potency [2] | Potency [3] | Potency [4] | Potency [5] | Potency [6] | Potency [7] | outcome [8] | outcome [9] | outcome [10] | outcome [11] | Potency [12] | Potency [13] | Potency [14] | Potency [16] | Potency [17] | max activation [18] -2.16% | Potency [19] | Potency [20]

N=C(N)c1ccc(OCCCOc2ccc(C(=N)N)cc2)cc1
inactive: Potency [1] | Potency [2] | Potency [3] | Potency [4] | Potency [5] | Potency [6] | Potency [7] | outcome [8] | outcome [9] | Potency [12] | Potency [13] | Potency [14] | Potency [16] | Potency [17]

CC(C)(CC(=O)O)C(=O)O
inactive: Potency [1] | Potency [2] | Potency [3] | Potency [4] | Potency [5] | Potency [6] | Potency [7] | outcome [8] | outcome [9] | Potency [12] | Potency [13] | Potency [14] | outcome [15] | Potency [16] | Potency [17]
